An excerpt weighted towards active compounds, which were near 1.6% of everything screened.
MLLE-PAM2 inh: blocks PAM2 peptide binding to the PABP1 MLLE domain; inhibition, % at 20 µM; GST-MLLE / FITC-PAM2 fluorescence polarization; P11940; 360,000 tested, 0.36% active; in the data active = inhibition above about 35%, passing the limit was not always enough
PABP FP inh: PABP-poly(A) binding inhibition; P11940; PABP-poly(A) RNA binding, fluorescence polarization; calls only at 35 µM; 290,000 tested, 1% active;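 note: calls also rest on retests at 20 µM and on dose response follow-up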
eIF4E 4G PPI: eIF4E/eIF4G interaction inhibition in translation initiation. TR-FRET eIF4E-eIF4GI(517-606) binding, 2 h. inhibition, % at 21.7 µM. 220,000 tested, 0.37% active. AID 782;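 active = inhibition above about 30%, limit read from the data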
PERK inh: inhibitors of human PERK kinase. CHO PERK-DD fusion, SEAP luminescence translation reporter. inhibition, % at 5.6 µM. 220,000 tested, 0.17% active. AID 1416;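 active = inhibition above the mean inhibition of all tested compounds plus 3 SD, set separately per screening campaign, cut at about 2.9% in these data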;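 note: PERK kinase domain activated by AP20187 dimerizer at 100 nM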
eIF4H FP inh: inhibitors of RNA binding by human eIF4H. Q15056. eIF4H fluorescence polarization binding assay. inhibition, % at 35 µM. 290,000 tested, 0.94% active. AID 2012;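 note: calls also rest on retests at 20 µM and on dose response follow-up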
Numbers stand for hits; - = inactive; ? = inconclusive; . = no result shown; + = active, no number; [ ] = dose if it differs, or a comment. Unless noted, the rule behind the calls is not given here.

SMILES | MLLE-PAM2 inh | PABP FP inh | eIF4E 4G PPI | PERK inh | eIF4H FP inh
Cc1c(O)cc2c(c1O)C(=O)CC(c1ccc(O)cc1)O2 (centres undefined) | - | + | - | - | 95
Nc1cc2c(cc1[N+](=O)[O-])OCO2 | - | + | - | - | -
Cn1c(SCC(=O)N2CCCC2)nc2ccccc2c1=O | - | - | - | - | -
O=C1CC(=O)NC(SCC(=O)Nc2ccccc2[N+](=O)[O-])=N1 | - | + | . | . | 78.4
COCC(C)n1c(C)cc(C(=O)COC(=O)c2ccc3c(c2)NC(=O)CS3)c1C (centres undefined) | 39 | - | - | - | -
Fc1cccc(-n2c(-c3ccco3)nc3nc4ccccc4nc32)c1 | - | + | - | - | -
COc1cccc(N2C(=NC(=O)CCc3ccccc3)SC3CS(=O)(=O)CC32)c1 (centres undefined) | - | - | . | . | -
c1ccc(-c2ccnc3nc(N4CCN(c5ccccc5)CC4)nn23)cc1 | - | - | - | - | -
Cc1cc(C(=O)O)ccc1-n1c(C)ccc1C | . | . | - | 3.3 | .
O=C(Nc1ccc(Cl)cc1)Nc1ccc(Br)cn1 | - | - | . | . | -
CCOc1ccc(S(=O)(=O)N2CCCC(C(=O)NCc3ccncc3)C2)cc1 (centres undefined) | - | - | . | . | -
COC1OC(COC(=O)c2ccccc2)C(OC(=O)c2ccccc2)C1OC(=O)c1ccccc1 (centres undefined) | - | - | . | . | -
CCC(C)[C@H]1COCCS(=O)(=O)N1Cc1ccc(Cl)cc1Cl (some centres undefined) | - | - | . | . | -
COc1ccccc1N1CCN(S(=O)(=O)Cc2ccccc2Cl)CC1 | - | - | 30.6 | - | -
CC(C)Sc1nc2ccccc2c(=O)[nH]1 | - | - | - | - | -
O=C1CC(c2ccccc2)Sc2nc3ccccc3n21 (centres undefined) | - | - | - | - | -
O=C(Nc1cccc(Oc2ccc(C(=O)O)c(C(=O)O)c2)c1)c1ccc(-c2ccccc2)cc1 | - | - | - | - | 66
C/C=C1\NC(=O)[C@H](C)NC(=O)[C@@H](NC(=O)[C@H](Cc2ccc(O)cc2)NC(=O)[C@@H](NC(=O)/C(C)=C/C)C(C)C)[C@@H](C)OC(=O)[C@H](CC(C)C)NC(=O)[C@@H](CCC(=O)O)NC1=O | - | . | . | . | .
O=C(CCCN1C(=O)S/C(=C\c2ccccc2)C1=O)NNC(=O)c1ccccc1O | - | - | - | - | -
Cc1cc(SCNC(=O)c2ccccc2)nc(C(C)C)n1 | 41 | - | - | - | -
CCCOc1ccc(N2C(=O)CC(NNC(=O)c3ccc(COc4ccccc4)o3)C2=O)cc1 (centres undefined) | - | + | - | - | -
COCCn1c(C)cc(C(=O)CSc2ccc3ccccc3n2)c1C | - | + | - | - | 62.2
CCCCSc1cc(C)nc(N)n1 | - | - | - | - | -
CCCCNS(=O)(=O)c1cc2c3c(c1)CCN3C(=O)CC2 | - | - | . | . | -
CCOc1cccc(C2/C(=C(/O)c3ccc4c(c3)CC(C)O4)C(=O)C(=O)N2Cc2cccnc2)c1 (centres undefined) | - | - | . | . | -
SMILES | MLLE-PAM2 inh | PABP FP inh | eIF4E 4G PPI | PERK inh | eIF4H FP inh
O=C(O)c1cccc(-n2cccc2/C=C/[N+](=O)[O-])c1 | - | + | - | 3.2 | 94
C[C@@]12C(=O)N(CC3CCCO3)CC(=O)N1[C@H]1c3cc(Cl)ccc3OC[C@@H]1[C@@H]2c1ccccc1 (some centres undefined) | - | . | . | . | .
Cc1c(NC(=O)c2cc(C(C)C)on2)c(=O)n(-c2ccccc2)n1C | - | - | - | - | -
O=C(Cc1nnc(NC(=O)c2ccccc2)s1)N/N=C/c1ccc(O)cc1 | - | - | . | . | -
COc1ccc(C(=O)NC2CCN(C(=O)NCc3ccccc3)CC2)cc1 | - | - | . | . | -
CC1CCN(c2nc3c(c(=O)[nH]c(=O)n3C)n2CC(C)CSc2nnnn2-c2ccccc2)CC1 (centres undefined) | - | + | - | - | -
C[C@@H]1CN([C@@H](C)CO)C(=O)CCCn2nncc2CO[C@@H]1CN(C)C(=O)c1ccncc1 | - | . | . | . | .
COC(=O)c1csc2c(C(F)(F)F)cc(N3CCN(C(=O)Nc4ccccc4)CC3)nc12 | - | - | - | - | -
Cc1ccc(SC2=C(Sc3ccc(C)cc3)C(=O)c3ccccc3C2=O)cc1 | - | - | - | - | -
O=C(Nc1cccn2nc(COCCO)nc12)C(c1ccccc1)c1ccccc1 | - | . | . | . | .
Cc1c(NC(=O)c2cc(CC(C)C)on2)c(=O)n(-c2ccccc2)n1C | - | - | 33.8[fluorescence artefact?] | - | -
Cc1ccc(S(=O)(=O)N2CCOCC2)cc1NC(=O)COC(=O)Cc1ccccc1 | - | . | . | . | .
O=C(O)Cc1ccc(N=Nc2c(O)c(C(=O)O)cc3ccccc23)cc1 | - | + | - | - | 77
CC(C)c1nc2c([nH]1)c(=O)n(C)c(=O)n2C | - | - | - | - | 54
Cc1ccc(N2C(=O)CC(Sc3ccccc3C(=O)O)C2=O)c([N+](=O)[O-])c1 (centres undefined) | 38 | - | - | - | -
O=C(COc1ccccc1)N/N=C/c1ccc([N+](=O)[O-])o1 | - | + | - | - | 51.0
CCOc1ccc(N=CC2=C(O)CC(c3ccco3)CC2=O)cc1 (centres undefined) | - | - | - | - | -
CC(=O)n1c2ccccc2c2c1c1ccccc1n2C | 66.3 | - | - | - | -
COc1ccc(Br)cc1C1Nc2cccc3cccc(c23)N1 | - | + | . | . | 101.9
CC(C)(C)OC(=O)N1CCN(C(=O)c2cccnc2Cl)CC1 | - | - | - | - | -
CCN(CC)CCNC(=O)c1cc2c(=O)n(CC)c3ccccc3c2s1 | - | - | . | . | -
CC1CN(C(=S)c2cccc([N+](=O)[O-])c2)CC(C)O1 (centres undefined) | 38.9 | - | - | - | -
O=[N+]([O-])c1ccc(N2CCOCC2)cc1SCc1ccco1 | - | + | - | - | 85.9
CC1=C(C(N)=O)S(=O)(=O)c2ccccc21 | - | - | - | 3.1 | -
Cn1c(=O)oc2cc(S(=O)(=O)NCc3ccncc3)ccc21 | - | + | - | - | 71.5
SMILES | MLLE-PAM2 inh | PABP FP inh | eIF4E 4G PPI | PERK inh | eIF4H FP inh
COCCn1cc(-c2csc(N)n2)c2ccccc21 | - | - | . | . | -
CCOc1ccc(-n2cc(-c3ccccc3)c3c(=S)nc[nH]c32)cc1 | 39 | - | . | . | -
O=C(NCCc1ccco1)c1cc(COc2cccc(C(F)(F)F)c2)on1 | - | - | . | . | -
Cc1ccc(Cn2c([N+](=O)[O-])cnc2C)cc1 | - | - | - | - | -
Cc1ccc(C)c(S(=O)(=O)Nc2ccc(O)c(Sc3ncn[nH]3)c2)c1 | - | + | - | - | 79
O=C(CN1C(=O)NC2(CCOc3ccccc32)C1=O)c1ccc[nH]1 (centres undefined) | - | . | . | . | .
O=C(CN(C(=O)c1csnn1)c1ccc(Br)cc1)NC1CCCCC1 | - | - | . | . | -
Cc1cc2cc(C(c3nnnn3Cc3ccco3)N3CCCCC3)c(=O)[nH]c2cc1C (centres undefined) | - | + | - | - | 56.6
COc1ccc(NC(C)C(=O)Nc2ccc(C#N)cc2)cc1Cl (centres undefined) | - | - | 31 | - | -
CCc1ccc[n+](-c2[nH]c(=O)sc2/C=N/N=C(\[O-])c2ccncc2)c1 | - | - | . | . | -

Bioassay records (PubChem BioAssay)
